In PubChem BioAssay (NCATS):
Values joined by “and” are separate entries in the source; they are usually repeats but may differ in a detail not shown here. Equal values may be shown once. Inconclusive results are not listed. Active and inactive are the calls of the source. The call rests on the fitted dose curve; in most records, active means well fitted cell-killing curve with a large enough effect; inconclusive means small, poorly fitted or top-dose-only effect, or effect the other way; inactive means no such curve, though single readings can be large or run the other way.

test: Viability qHTS for spleen associated tyrosine kinase inhibitor (SYKi) naive MV4-11 cells (AID 1963823); conditions: MV4-11 AML viability, CellTiter-Glo luminescence, 72 h; series mostly up to 45 µM; further: nearly all actives have a fitted effect of over 40% in size
Method in brief: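 Seeding of 500 SYKi-naive MV4-11 cells per well onto pre-dispensed compounds preceded a 72 hr incubation at 37 C. Luminescent CellTiter-Glo signal, read after 10 min at room temperature, reflected viable cells.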
Potency means the concentration at half of the fitted maximal effect.

Compound	Potency
NC[C@@](O)(c1ccc(Cl)cc1)c1ccc(-c2cn[nH]c2)cc1	2.06 µM (active) and 3.32 µM (active)
CCN(C(=O)c1ccccc1OC)c1cc2c(cc1N1CCNC[C@H]1C)n(C)c(=O)n2C	inactive
NC(=O)c1ncn([C@@H]2O[C@H](CO)[C@@H](O)[C@H]2O)c1O	inactive
COc1ccc(CNC(=O)c2cc(-c3cncc(Cl)c3)cnc2-c2ccccn2)nc1OC	inactive
CC(C(=O)O)c1ccc2c(c1)[nH]c1ccc(Cl)cc12 (stereo not given)	inactive
COc1ccc(Cc2cnc(N)nc2N)cc1OC	inactive
CN(C)CCOc1ccccc1Cc1ccccc1	inactive
Cc1oc(=O)oc1COC(=O)[C@@H]1N2C(=O)[C@@H](NC(=O)[C@H](N)c3ccccc3)[C@H]2SC1(C)C	inactive
O=Cc1ccc(O)c(O)c1O	inactive
CN(C)CCCOc1nn(Cc2ccccc2)c2ccccc12	inactive
CC(=O)O[C@]1(C(C)=O)CC[C@H]2[C@@H]3C[C@H](C)C4=CC(=O)CC[C@]4(C)[C@H]3CC[C@@]21C	8.41 µM (active) and 13.2 µM (active)
CC(C)(Cc1ccc2ccccc2c1)NC[C@@H](O)COc1cccc(Cl)c1C#N	6.61 µM (active)
CCCCNc1ncc2c(-c3ccc(F)cc3)nn(CC3CCC(N)CC3)c2n1 (stereo not given)	0.008 µM (active)
Cc1cccc(C)c1NC(=O)c1ccc(N)cc1	inactive
CC(C)COCC(CN(Cc1ccccc1)c1ccccc1)N1CCCC1 (stereo not given)	13.3 µM (active) and 14.8 µM (active)
CN1C(=O)N[C@H](Cc2c[nH]c3c(Cl)cccc23)C1=O	inactive
CN(C)CCOc1ccc(/C(=C(/CCCl)c2ccccc2)c2ccccc2)cc1	14.8 µM (active)
CCOC(=O)c1cnc2c(cnn2CC)c1NN=C(C)C	inactive
C/C=C/C[C@@H](C)C(=O)[C@H]1C(=O)N[C@@H](C(C)C)C(=O)N(C)CC(=O)N(C)[C@@H](CC(C)C)C(=O)N[C@@H](C(C)C)C(=O)N(C)[C@@H](CC(C)C)C(=O)N[C@@H](C)C(=O)N[C@H](C)C(=O)N(C)[C@@H](CC(C)C)C(=O)N(C)[C@@H](CC(C)C)C(=O)N(C)[C@@H](C(C)C)C(=O)N1C	6.45 µM (active)
C#CC[C@H](c1nc2cc(Cl)ccc2c(=O)n1Nc1ccccc1)N(CCCN)C(=O)c1cccc(Cl)c1F	0.164 µM (active)

Compound	Potency
c1ccc2sc(SN3CCOCC3)nc2c1	inactive
C[C@H](N)[C@H](O)c1cccc(O)c1	inactive
CC(C)Oc1ccc(-c2nn([C@@H](C)c3oc4ccc(F)cc4c(=O)c3-c3cccc(F)c3)c3ncnc(N)c23)cc1F	14.8 µM (active)
O=C(CCCl)NCCc1ccccc1	inactive
CN(C)C(=O)c1cc2cnc(Nc3ccc(N4CCNCC4)cn3)nc2n1C1CCCC1	2.31 µM (active)
CN1CCN(Cc2ccc(Nc3ncc(Cl)c(Nc4ccccc4S(=O)(=O)N(C)C)n3)cc2)CC1	0.006 µM (active)
C[C@@H]1CC(=O)Nc2cccc(-c3cnn(C(C)(C)C)c3)c2N1	14.8 µM (active)
C[C@@H]1CC(=O)Nc2cccc(-c3ccc4c(c3)c(-c3cnn(C)c3)nn4C)c2N1	2.09 µM (active)
C[C@@H](O[C@H]1OCCN(Cc2n[nH]c(=O)[nH]2)[C@@H]1c1ccc(F)cc1)c1cc(C(F)(F)F)cc(C(F)(F)F)c1	16.6 µM (active)
CONC(=O)Nc1ccc(-c2sc3c(c2CN(C)Cc2ccccc2)c(=O)n(-c2ccccc2)c(=O)n3Cc2c(F)cccc2F)cc1	16.6 µM (active)
CNCc1ccccc1	inactive
COc1cccc2c1C(=O)c1c(O)c3c(c(O)c1C2=O)C[C@@](O)(C(=O)CO)C[C@@H]3O[C@H]1C[C@H](N)[C@H](O[C@@H]2CCCCO2)[C@H](C)O1	0.75 µM (active)
O=C(O)/C(S)=C/c1ccc(I)cc1	inactive
Cc1ccc(S(=O)(=O)Nc2cc(-c3ccc(C#N)s3)ccc2C)cc1	0.0295 µM (active)
CNC(=O)[C@H]1O[C@@H](n2cnc3c(NCc4cccc(I)c4)nc(Cl)nc32)[C@H](O)[C@@H]1O	14.8 µM (active)
COc1cc(C)[nH]c(=O)c1CN1CCc2c(Cl)cc([C@H](OC)C3COC3)c(Cl)c2C1=O	inactive
COc1ccccc1C(=O)Nc1cc2c(cc1N1CCCCC1)n(C)c(=O)n2C	14.8 µM (active)
CCC[C@H](N[C@H]1CCc2cc(F)cc(F)c2C1)C(=O)Nc1cn(C(C)(C)CNCC(C)(C)C)cn1	8.33 µM (active)
Cc1ccc(S(=O)(=O)Nc2cc(C(F)(F)F)ccc2C(=O)Nc2nc(-c3ccccc3)cs2)cc1	2.95 µM (active)
CC(/C=C/C(=O)NO)=C\[C@@H](C)C(=O)c1ccc(N(C)C)cc1	326 nM (active) and 296 nM (active)
